# Experimental data taken from PubChem BioAssay (NCI).
# Values joined by “and” are separate entries in the source; they are usually repeats but may differ in a detail not shown here. Equal entries are not always repeated. Compounds without any hit were thinned out: in the full panel of roughly 79,000, 15% have a hit. Some structures have more than one record in an assay (separate samples or runs), and their calls can disagree. Active and inactive are the calls of the source. No stated cut-off is given here; in the data, active means growth inhibition above about 70%; inactive means the rest.
# Legend:
# [1] = NCI Yeast Anticancer Drug Screen. Data for the rad50 strain (AID 155);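 further: 0% = growth of vehicle-only cultures of the same strain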; settings: S. cerevisiae rad50 strain growth inhibition, stronger effect = higher value
# Outline: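 Inhibition values express reduced yeast growth in compound-treated cultures relative to vehicle-treated controls.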
# [2] = NCI Yeast Anticancer Drug Screen. Data for the mec2-1 strain (AID 157); settings: S. cerevisiae mec2-1 strain, stronger effect = higher value
# Outline: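 Readout is yeast growth inhibition, normalised to vehicle-treated controls, in the mec2-1 strain exposed to compound.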
# [3] = NCI Yeast Anticancer Drug Screen. Data for the sgs1 mgt1 strain (AID 161);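 further: 0% = growth of cultures given vehicle only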; settings: S. cerevisiae sgs1 mgt1 strain, stronger effect = higher value
# Outline: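 Compounds are added to genetically altered yeast, and growth is compared with cultures given vehicle alone to give percent inhibition.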
# [4] = NCI Yeast Anticancer Drug Screen. Data for the cln2 rad14 strain (AID 165);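 further: 0% = growth equal to vehicle treated cultures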; settings: S. cerevisiae cln2 rad14 strain, stronger effect = higher value
# Outline: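 Relative to vehicle controls, growth inhibition of compound-treated cln2 rad14 yeast was recorded.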
# [5] = NCI Yeast Anticancer Drug Screen. Data for the bub3 strain (AID 167); settings: S. cerevisiae bub3 mutant strain, stronger effect = higher value
# Outline: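 Steps: expose the mutant yeast strain to compound; grow alongside vehicle-treated cultures; measure growth; express inhibition against the vehicle cultures.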
# [6] = NCI Yeast Anticancer Drug Screen. Data for the mlh1 rad18 strain (AID 175); settings: S. cerevisiae mlh1 rad18 strain growth inhibition, stronger effect = higher value
# Outline: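 Test agents were incubated with a yeast strain of defined genotype (DNA damage repair defect). Inhibition of growth was derived by comparison with vehicle-exposed cultures.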
# [7] = at 5.0 µM (retest, dose inferred, filed as 0.5)
# [8] = at 50.0 µM (retest, dose inferred, filed as 5.0)
SMILES,"growth inhibition [1, 7]","growth inhibition [1, 8]",growth inhibition ([1]; at 50.0 µM),"growth inhibition [2, 7]","growth inhibition [2, 8]",growth inhibition ([2]; at 50.0 µM),"growth inhibition [3, 7]","growth inhibition [3, 8]",growth inhibition ([3]; at 50.0 µM),"growth inhibition [4, 7]","growth inhibition [4, 8]",growth inhibition ([4]; at 50.0 µM),"growth inhibition [5, 7]","growth inhibition [5, 8]",growth inhibition ([5]; at 50.0 µM),"growth inhibition [6, 7]","growth inhibition [6, 8]",growth inhibition ([6]; at 50.0 µM)
O=P(Nc1ccccc1)(Oc1ccccc1)N1CCN(c2ccccc2)CC1 (centres undefined),0% (inactive),97% (active),71.2% (active),-29% (inactive),96% (active),80.7% (active),-32% (inactive),97% (active),84.5% (active),22% (inactive),96% (active),85.9% (active),14% (inactive),96% (active),87.2% (active),-1% (inactive),96% (active),86.5% (active)
CCCCCCCC/C=C\CCCCCCCCN1CC(C(=O)[O][Pb]([CH2]C)([CH2]C)[CH2]C)CC1=O (centres undefined),7% (inactive),77% (active),30.1% (inactive),5% (inactive),80% (active),28.8% (inactive),10% (inactive),79% (active),65.9% (inactive),5% (inactive),66% (inactive),9.45% (inactive),4% (inactive),82% (active),23.3% (inactive),1% (inactive),72% (active),65.7% (inactive)
CC(C)(C)OOC(=O)c1ccccc1,26% (inactive),99% (active),37.6% (inactive),11% (inactive),99% (active),18.4% (inactive),14% (inactive),93% (active),29% (inactive),14% (inactive),99% (active),0.5% (inactive),3% (inactive),99% (active),3.1% (inactive),26% (inactive),99% (active),75.3% (active)
CC(C)CCC[C@@H](C)[C@H]1CC[C@H]2[C@@H]3CC[C@H]4C[C@H](NCCCl)CC[C@]4(C)[C@H]3CC[C@]12C,28% (inactive),36% (inactive),52% (inactive),15% (inactive),26% (inactive),43.6% (inactive),40% (inactive),68% (inactive),49.1% (inactive),28% (inactive),7% (inactive),51% (inactive),45% (inactive),49% (inactive),42.2% (inactive),22% (inactive),27% (inactive),55% (inactive)
CC(=O)OC1CCC2(C)C3=C(CCC2C1(C)C)C1(C)CCC(C(C)CCC2NC2(C)C)C1(C)CC3 (centres undefined),-22% (inactive),86% (active),22.6% (inactive),3% (inactive),66% (inactive),2.5% (inactive),23% (inactive),98% (active),95.8% (active),2% (inactive),23% (inactive),-29.1% (inactive),-1% (inactive),79% (active),10.8% (inactive),6% (inactive),84% (active),11.2% (inactive)
Ic1cccc2c1[se]c1ccccc12,-8% (inactive),22% (inactive),25.2% (inactive),8% (inactive),20% (inactive),-4.05% (inactive),0% (inactive),40% (inactive),6.7% (inactive),5% (inactive),-28% (inactive),-27.8% (inactive),-3% (inactive),27% (inactive),-11.3% (inactive),9% (inactive),75% (active),2.15% (inactive)
[O]=[Sb]([OH])([OH])[c]1ccccc1,95% (active),98% (active),99.5% (active) and -13.8% (inactive),91% (active),99% (active),99.5% (active) and -26.9% (inactive),94% (active),99% (active),99.2% (active) and 28.1% (inactive),94% (active),98% (active),99.4% (active) and 23% (inactive),93% (active),98% (active),99.3% (active) and 17.1% (inactive),94% (active),98% (active),99.2% (active) and 6.5% (inactive)
C[C@]12CC[C@H]3[C@@H](CCC4=CC(=O)CC[C@@H]43)[C@@H]1CC[C@@H]2OC1(O)C(=O)c2ccccc2C1=O,-7% (inactive),47% (inactive),65.2% (inactive),-6% (inactive),21% (inactive),27.4% (inactive),-2% (inactive),59% (inactive),74.8% (active),-16% (inactive),22% (inactive),20.5% (inactive),-8% (inactive),44% (inactive),69.9% (inactive),11% (inactive),44% (inactive),61.7% (inactive)
